High-throughput results (PubChem)
TR-FRET SRC-2 ct – flags TR-FRET format artefacts in PPARgamma SRC-2 recruitment agonist screen; TR-FRET artefact counter-screen; stronger effect = higher value; TR-FRET ratio at 8 µM; hit rate 0.4% among 200,000; AID 1049
SRC1 TRFRET art – TR-FRET artefact, counter-screen to PPARgamma/SRC-1 agonist assay. TR-FRET detection artefact counter-screen, emission ratio; stronger effect = higher value. TR-FRET ratio at 8 µM. hit rate 0.34% among 99,000; in the data active = TR-FRET ratio above about 2300
PPARg SRC-3 ag – agonists of human PPARgamma SRC-3 coactivator recruitment; P37231; biochemical PPARgamma/SRC-3 coactivator recruitment assay; activation, % at 8 µM; hit rate 0.26% among 200,000; AID 731; in the data active = activation above about 23%;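 note: 0% = DMSO and 100% = reference agonist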
Target sequence (P37231 whole entry, looked up): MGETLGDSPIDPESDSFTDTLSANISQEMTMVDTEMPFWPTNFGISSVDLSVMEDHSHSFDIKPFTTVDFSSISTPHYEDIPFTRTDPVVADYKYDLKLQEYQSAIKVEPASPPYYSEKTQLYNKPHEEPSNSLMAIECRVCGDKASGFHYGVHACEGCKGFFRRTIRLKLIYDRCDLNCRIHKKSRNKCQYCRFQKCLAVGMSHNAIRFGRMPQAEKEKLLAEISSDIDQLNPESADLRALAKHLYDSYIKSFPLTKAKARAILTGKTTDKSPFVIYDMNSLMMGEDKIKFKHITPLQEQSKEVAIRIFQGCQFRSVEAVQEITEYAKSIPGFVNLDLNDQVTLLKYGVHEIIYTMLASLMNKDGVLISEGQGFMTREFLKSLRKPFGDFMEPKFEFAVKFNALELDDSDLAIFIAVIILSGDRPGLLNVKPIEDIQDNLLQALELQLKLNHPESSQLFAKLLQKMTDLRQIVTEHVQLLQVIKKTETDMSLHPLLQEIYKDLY
PPARg SRC-1 ag – promotes SRC-1 coactivator recruitment by human PPARgamma | P37231 | PPARgamma-SRC-1 coactivator recruitment biochemical assay | activation, % at 8 µM | hit rate 0.41% among 200,000 | AID 631; in the data active = activation above about 19%;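 note: 0% = DMSO and 100% = reference agonist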
SRC3 TRFRET art – counter-screen for PPARgamma SRC-3 recruitment agonists: TR-FRET artefact; AID 1048; TR-FRET ratio at 8 µM; hit rate 0.39% among 99,000; PPARgamma/SRC-3 format; stronger effect = higher value
PPARg SRC2 recr – agonists of SRC-2 recruitment by human PPARgamma | P37231 | PPARgamma LBD-SRC-2 recruitment, biochemical | activation, % at 8 µM | hit rate 0.34% among 200,000; in the data active = activation above about 22%;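 note: 0% = vehicle and 100% = reference agonist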
Starred values were filed as active, the others as inactive; / = no result given. Rows were chosen to be rich in hits. Some 0.9% of all compounds tested hit in one or more screens of this group. Cut-off read from the data, not from the text of the source, unless noted: active = TR-FRET ratio above about 2000; inactive = the rest.

SMILES	TR-FRET SRC-2 ct	SRC1 TRFRET art	PPARg SRC-3 ag	PPARg SRC-1 ag	SRC3 TRFRET art	PPARg SRC2 recr
Cc1cnc(N)c2c(=O)oc3ccccc3c12	2018*	/	7	1	/	5
CCCCN(C)CCCNC(=O)/C=C1\Sc2ccccc2NC1=O	1682	1728	-1	-5	1504	-7
O=c1[nH]c(=S)[nH]c2sccc12	2050*	2108	6	-1	1856	8
CCOC(=O)C1=C2NC(=O)c3ccccc3N2C(=O)C1	1559	1658	1	1	1559	3
CCOC(=O)c1c(NC(=O)C(C)Sc2cn(C)c3ccccc23)sc2c1CCC2 (stereo not given)	1483	1794	5	10	1894	24*
COc1ccc(-c2csc(NNC3=NCCCCC3)n2)cc1	1429	1628	5	3	1498	7
CNC(=O)CSc1nc2[nH]ncc2c(=O)[nH]1	1900	1900	4	7	1652	6
COc1ccccc1Cn1c(=O)c2ccccc2n2c(SCc3csc(C)n3)nnc12	1535	1673	-1	-2	1479	2
CCOc1ccc(NC(=O)CCC(=O)NNC(=O)COc2ccccc2C)cc1	1649	1703	3	2	1536	-2
S=c1[nH]c2ccc(Cl)cc2[nH]1	1677	/	5	5	/	24*
Cc1ccc2c(ccc(=S)n2C)c1	1798	2278	5	13	2121*	17
O=C(C[n+]1cnn(CC(=O)c2ccc(Cl)cc2Cl)c1)c1ccc([N+](=O)[O-])cc1	1379	1579	-3	3	1371	-5
COc1cc(OC)cc(-n2nnnc2SCC(=O)Nc2ccc(C(C)=O)cc2)c1	1477	/	-1	51*	/	7
CCn1ccc(C(=O)Nc2ccccc2SC)n1	1317	1794	0	-8	1637	-4
CCCC(=O)c1cc2c(cc1NC(=O)c1ccccc1F)OCCO2	1648	1418	-6	1	1537	-2
Cc1cc(=O)oc2c(C(=O)/C=C\c3cccs3)c(O)ccc12	1427	1766	-3	2	1335	-1
Cc1nn(C)c(Sc2ccccc2N)c1[N+](=O)[O-]	1604	1684	0	4	1528	-7
COc1ccc(Cl)cc1NC(=O)CN1C(=O)CC(C)S(=O)(=O)c2ccccc21 (stereo not given)	1495	1862	2	-1	1514	10
CCOc1ccccc1NC(=S)N1CCN(c2nc(-c3ccc(F)cc3)cs2)CC1	2063*	2465*	14	6	2234*	11
O=C(NCc1ccco1)c1cc(-c2cccnc2)nc2ccccc12	1779	2325*	-4	3	1623	12
COC(=O)c1cccc(NC2CC(=O)N(c3ccc(OC)c(OC)c3)C2=O)c1 (stereo not given)	1810	2727*	5	18	1521	6
Cc1cccc(C(=O)N[C@H](C(=O)Nc2ccc(C)c(S(=O)(=O)N(C)C)c2)C(C)C)c1	1349	1803	8	6	1790	-4
CCc1ccc(N2C(=O)CC(N3CCN(Cc4ccc5c(c4)OCO5)CC3)C2=O)cc1 (stereo not given)	1498	1842	0	5	1579	3
O=c1cc(Cn2ccnc2)c2cc3c(cc2o1)CCC3	1355	/	29*	0	/	0
Cc1ccc(NC(=O)/C(=C/c2cccc([N+](=O)[O-])c2)NC(=O)C2CCCCC2)c(C)c1	1516	/	5	-5	/	-1
SMILES	TR-FRET SRC-2 ct	SRC1 TRFRET art	PPARg SRC-3 ag	PPARg SRC-1 ag	SRC3 TRFRET art	PPARg SRC2 recr
COc1ccccc1/C=N/NC(=O)c1ccc(Br)cc1	1692	2364*	4	5	1846	12
CCC(C)NC(=O)Cc1c(OC)ccc2cc(Br)ccc12 (stereo not given)	2014*	2168	8	19	1936	14
CN1/C(=C\C(=O)COC(=O)CNC(=O)c2ccc3ccccc3c2)C(C)(C)c2ccccc21	2236*	3406*	2	-2	3346*	12
CCOc1ncccc1C(=O)Nc1nc(SC)ns1	1602	1754	-6	-7	1593	3
CCN(C(=O)COC(=O)c1cc(-c2ccccc2)nc2ccc(Br)cc12)C1CCS(=O)(=O)C1 (stereo not given)	1887	2327*	10	16	2241*	4
O=C1OCCC1Sc1nnc(-c2ccc(Br)cc2)o1 (stereo not given)	1523	/	2	3	/	24*
